Test results from PubChem BioAssay (Tox21).
Records with an inconclusive call do not appear. Where a call stands in place of a potency, no number is given. Activity calls are given as the source filed them. Unless noted, the call rests on the fitted dose curve.

Assays:
[1] = qHTS assay to identify small molecule agonists of the NFkB signaling pathway (AID 1159509; active means well fitted curve in the direction sought with a large enough effect in the signal ratio in the repeat runs, not every such curve was filed as active; the % refers to the signal ratio; further: series mostly up to about 61 µM)
How it was run: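 Readout: FRET fluorescence, 405 nm excitation, 460/530 nm emission; beta-lactamase expression disrupts FRET. Cells: ME-180 stably carrying NF-kB-driven bla reporter. Compound exposure 5 hr, 37 C, 5% CO2.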

[2] = qHTS assay to identify small molecule agonists of the NFkB signaling pathway - cell viability counter screen (AID 1159515); further: nearly all actives have a fitted effect of over 55% in size; further: potency means the concentration at half of the fitted maximal effect
How it was run: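 Plate 2,000 NFkB-bla ME-180 cells/well; incubate overnight. Add compounds, 5 hr at 37 C. Add FRET substrate, 1.5 hr RT. Add CellTiter-Glo, 30 min RT; read luminescence.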

[3] = qHTS assay to identify small molecule agonists of the endoplasmic reticulum stress response signaling pathway (AID 1159516; active means well fitted activation curve with a large enough effect in the signal ratio in the repeat runs, not every such curve was filed as active; the % refers to the signal ratio; further: potency means the concentration at half of the fitted maximal effect)
How it was run: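 Beta-lactamase expression from the ER stress response element in HeLa reporter cells is quantified with the LiveBLAzer B/G FRET substrate, read at 405 nm excitation after 2 hr at room temperature, following 5 hr compound treatment at 37 C.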

[4] = qHTS assay to identify small molecule antagonists of the retinoid-related orphan receptor gamma (ROR-gamma) signaling pathway - cell viability counter screen (AID 1159520; active means well fitted curve in the direction sought with a large enough effect in the repeat runs; an effect the other way counts as inactive or inconclusive; further: nearly all actives have a fitted effect of over 50% in size; further: potency means the concentration at half of the fitted maximal effect)
How it was run: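 Tet-on ROR gamma CHO cells (1,000/well) were plated 4 hr, given compounds in DMSO for 2 hr at 37 C, then induced with 1 uM final doxycycline for 16 hr. Viability was read as ATP by CellTiter-Glo luminescence after 30 min.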

[5] = target: Nuclear receptor ROR-gamma (Homo sapiens) (UniProt P51449); assay: qHTS assay to identify small molecule antagonists of the retinoid-related orphan receptor gamma (ROR-gamma) signaling pathway (AID 1159521; active means well fitted curve in the direction sought with a large enough effect in the repeat runs; an effect the other way counts as inactive or inconclusive; further: nearly all actives have a fitted effect of over 50% in size; further: potency means the concentration at half of the fitted maximal effect)
How it was run: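 Tet-on RORγ CHO cells carrying a ROR response element–luciferase reporter were pretreated with compounds for 2 h, then induced with 1 uM (final) doxycycline hyclate for 16 h at 37 C. Antagonism was read as decreased ONE-Glo luminescence.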

[6] = qHTS assay to identify small molecule agonists of the AP-1 signaling pathway - cell viability counter screen (AID 1159525); further: nearly all actives have a fitted effect of over 55% in size; further: potency means the concentration at half of the fitted maximal effect
How it was run: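 Each titration point was normalised to DMSO and tetra n-octyl ammonium bromide controls. The read was Cell Titer Glo luminescence after 30 min at RT, following 5 h compound exposure of ME-180 AP-1-bla cells at 37 °C.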

[7] = qHTS assay to identify small molecule agonists of the AP-1 signaling pathway (AID 1159526)
[8] = target: Retinoic acid receptor RXR-alpha (Homo sapiens) (UniProt P19793); assay: qHTS assay to identify small molecule agonists of the RXR signaling pathway (AID 1159527); further: nearly all actives have a fitted effect of over 35% in size; further: potency means the concentration at half of the fitted maximal effect
How it was run: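 GeneBLAzer RXR-alpha-UAS-bla HEK 293T cells in medium with 2% charcoal-stripped FBS, pre-incubated 5 hr at 37 C, then exposed to compounds 16 hr. Beta-lactamase reporter read by FRET substrate, 2 hr room temperature, 460/530 nm emission.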

[9] = qHTS assay to identify small molecule antagonists of the vitamin D receptor (VDR) signaling pathway - cell viability counter screen (AID 743225; active means well fitted curve in the direction sought with a large enough effect in the repeat runs; an effect the other way counts as inactive or inconclusive; further: nearly all actives have a fitted effect of over 50% in size; further: potency means the concentration at half of the fitted maximal effect)
How it was run: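 VDR-bla HEK 293T cells, 4 h pre-incubation at 37C, then compound plus 1-alpha,25-dihydroxyvitamin D3 (3 nM final) for 16 h. After the beta-lactamase FRET read, CellTiter-Glo was added to the same wells; luminescence after 30 min at room temperature.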

Retinoic acid receptor RXR-alpha (Homo sapiens), sequence (P19793 whole entry, looked up): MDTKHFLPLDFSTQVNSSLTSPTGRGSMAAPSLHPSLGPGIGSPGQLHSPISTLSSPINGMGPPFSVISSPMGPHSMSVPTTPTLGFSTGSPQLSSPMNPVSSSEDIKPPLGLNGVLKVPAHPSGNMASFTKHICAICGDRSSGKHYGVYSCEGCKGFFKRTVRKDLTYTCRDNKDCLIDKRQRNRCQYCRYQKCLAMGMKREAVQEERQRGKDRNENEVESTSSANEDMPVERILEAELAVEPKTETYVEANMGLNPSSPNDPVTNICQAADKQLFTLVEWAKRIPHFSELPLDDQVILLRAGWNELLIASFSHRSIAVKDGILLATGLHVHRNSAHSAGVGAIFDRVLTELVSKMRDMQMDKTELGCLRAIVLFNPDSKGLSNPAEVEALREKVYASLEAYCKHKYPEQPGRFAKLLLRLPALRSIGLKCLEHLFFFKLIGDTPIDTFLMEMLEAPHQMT

SMILES | outcome [1] | Potency [2] | Potency [3] | Potency [4] | Potency [5] | Potency [6] | outcome [7] | Potency [8] | Potency [9]
CCCCCCCCCCCC(=O)OCC(O)CO (stereo not drawn) | inactive | inactive | inactive | inactive | inactive | inactive | inactive | 54.9 µM (active) | 
O=C(O)CO | inactive | inactive | inactive | inactive | inactive | inactive | inactive |  | inactive
CN=C(N)NC(=O)Nc1c(C)cccc1C | inactive | inactive | inactive | inactive | inactive | inactive | inactive |  | inactive
CO[C@@H]1[C@@H](OC)[C@H](C)[C@@](O)(CC(=O)O)O[C@H]1[C@H](C)[C@H]1O[C@@]2(CC[C@@](C)([C@H]3CC[C@@](C)([C@@H]4O[C@@H]([C@H]5O[C@](C)(O)[C@H](C)C[C@@H]5C)C[C@@H]4OC4C[C@H](OC)[C@@H](OC)[C@H](C)O4)O3)O2)C[C@H](O)[C@H]1C (stereo partly drawn) | inactive | inactive | inactive | 9.44 µM (active) | 0.237 µM (active) |  |  |  | 
O=C1OC[C@H](Cc2cccc(O)c2)[C@H]1Cc1cccc(O)c1 | inactive | inactive | inactive | inactive | inactive | inactive | inactive | inactive | inactive
CC(C)COC(=O)COc1cc(Cl)c(Cl)cc1Cl | inactive | inactive | inactive | inactive | inactive | inactive | inactive | inactive | inactive
COC(OC)OC | inactive | inactive | inactive | inactive | inactive | inactive | inactive | inactive | inactive
O=C(C(=O)c1ccco1)c1ccco1 | inactive | inactive | inactive | inactive | inactive | inactive | inactive | inactive | inactive
CCN(Cc1cccc(S(=O)(=O)O)c1)c1ccc(C(=C2C=CC(=[N+](CC)Cc3cccc(S(=O)(=O)O)c3)C=C2)c2ccccc2S(=O)(=O)[O-])cc1 | inactive | 34.8 µM (active) | inactive | 9.72 µM (active) |  |  |  |  | 
ClC1=C(Cl)C1(Cl)Cl | inactive | inactive | inactive | inactive | inactive | inactive | inactive | inactive | inactive
Nc1nc2ccc(OC(F)(F)F)cc2s1 | inactive | inactive | inactive | inactive | inactive | inactive |  |  | 
C[C@@H]1C[C@H]2[C@@H]3CCC4=CC(=O)C=C[C@]4(C)[C@@]3(F)[C@@H](O)C[C@]2(C)[C@@]1(O)C(=O)COP(=O)(O)O | inactive | inactive | inactive | inactive | inactive | inactive | inactive | inactive | inactive
O=CNNC=O | inactive | inactive | inactive | inactive | inactive | inactive | inactive | inactive | inactive
CC(C)C1CCC(C(=O)N[C@H](Cc2ccccc2)C(=O)O)CC1 (stereo partly drawn) | inactive | inactive | inactive | inactive | inactive | inactive | inactive | inactive | inactive
Cc1c[nH]c2ccccc12 | inactive | inactive | inactive | inactive | inactive | inactive | inactive | inactive | inactive
Cc1ccc(Nc2c(F)cccc2Cl)c(CC(=O)O)c1 | inactive | inactive | inactive | inactive | inactive | inactive | inactive | inactive | inactive
CC[C@H]1OC(=O)[C@H](C)[C@@H](O[C@H]2C[C@@](C)(OC)[C@@H](O)[C@H](C)O2)[C@H](C)[C@@H](O[C@@H]2O[C@H](C)C[C@H](N(C)C)[C@H]2O)[C@](C)(O)C[C@@H](C)/C(=N\OCOCCOC)[C@H](C)[C@@H](O)[C@]1(C)O | inactive | inactive | inactive | inactive | inactive | inactive | inactive |  | 
CC[C@H]1OC(=O)[C@H](C)[C@@H](O[C@H]2C[C@@](C)(OC)[C@@H](O)[C@H](C)O2)[C@H](C)[C@@H](O[C@@H]2O[C@H](C)C[C@H](N(C)C)[C@H]2O)[C@](C)(O)C[C@@H](C)CN(C)[C@H](C)[C@@H](O)[C@]1(C)O | inactive | inactive | inactive | inactive | inactive | inactive | inactive |  | 2.9 µM (active)
Cc1ccc(Cl)cc1N | inactive | inactive | inactive | inactive | inactive | inactive | inactive |  | inactive
COc1ccc(-c2cc(C(F)F)nn2-c2ccc(S(N)(=O)=O)cc2)cc1F | inactive | inactive | inactive | inactive | inactive | inactive | inactive |  | inactive
c1ccc(CNc2ncnc3c2ncn3C2CCCCO2)cc1 (stereo not drawn) | inactive | inactive | inactive | inactive | inactive | inactive | inactive |  | inactive
O=C1OC(=O)c2c(Br)c(Br)c(Br)c(Br)c21 | inactive | inactive | inactive | inactive | inactive | inactive | inactive |  | inactive
O=C(Nc1ccc(C(=O)O)c(O)c1)c1ccccc1 | inactive | inactive | inactive | inactive | inactive | inactive | inactive | inactive | inactive
O=C(CCS)OCC(COC(=O)CCS)(COC(=O)CCS)COC(=O)CCS | inactive | inactive | 8.71 µM (active) | inactive | inactive | inactive | inactive | inactive | inactive
CCc1ccc(C)cc1 | inactive | inactive | inactive | inactive | inactive | inactive | inactive | inactive | inactive

SMILES | outcome [1] | Potency [2] | Potency [3] | Potency [4] | Potency [5] | Potency [6] | outcome [7] | Potency [8] | Potency [9]
CC[C@H]1OC(=O)[C@H](C)[C@@H](O[C@H]2C[C@@](C)(OC)[C@@H](O)[C@H](C)O2)[C@H](C)[C@@H](O[C@@H]2O[C@H](C)C[C@H](N(C)C)[C@H]2O)[C@](C)(O)C[C@@H](C)C(=O)[C@H](C)[C@@H](O)[C@]1(C)O | inactive | inactive | inactive | inactive | inactive | inactive | inactive |  | inactive
CCCCCCCCCCCCCCCC(=O)OCC | inactive | inactive | inactive | inactive | inactive | inactive | inactive | inactive | inactive
Cc1cccc2sc(N)nc12 | inactive | inactive | inactive | inactive | inactive | inactive | inactive | inactive | inactive
CC(CN(CCN(CC(C)OCCO)CC(C)OCCO)CC(C)OCCO)OCCO (stereo not drawn) | inactive | inactive | inactive | inactive | inactive | inactive | inactive | inactive | inactive
Cc1ccc(S(=O)(=O)NC(=O)NC2CCCCC2)cc1 | inactive | inactive | inactive | inactive | inactive | inactive | inactive | inactive | inactive
CC1CCCO1 (stereo not drawn) | inactive | inactive | inactive | inactive | inactive | inactive | inactive | inactive | inactive
CC[C@@H](CO)NCCN[C@@H](CC)CO | inactive | inactive | inactive | inactive | inactive | inactive | inactive | inactive | inactive
CCOC(=O)Oc1ccc(CCNC(=O)[C@H](CCSC)NC(C)=O)cc1OC(=O)OCC | inactive | inactive | inactive | inactive | inactive | inactive | inactive |  | inactive
CCC(CO)(CO)CO | inactive | inactive | inactive | inactive | inactive | inactive | inactive | inactive | inactive
O=C(c1ccccc1)C1CCC1 | inactive | inactive | inactive | inactive | inactive | inactive | inactive | inactive | inactive
C/C(C=O)=C\c1ccccc1 | inactive | inactive | inactive | inactive | inactive | inactive | inactive | inactive | inactive
CNC1CCCN(c2c(F)cc3c(=O)c(C(=O)O)cn(C4CC4)c3c2OC)C1 (stereo not drawn) | inactive | inactive | inactive | inactive | inactive | inactive | inactive |  | inactive
CC(=O)N[C@@H](Cc1ccc(O)cc1)C(=O)O | inactive | inactive | inactive | inactive | inactive | inactive | inactive | inactive | inactive
CC(C)Cc1ccc(CC(=O)O)cc1 | inactive | inactive | inactive | inactive | inactive | inactive |  |  | inactive
O=C(c1ccccc1)c1ccc(O)cc1 | inactive | inactive | inactive | inactive | inactive | inactive | inactive |  | inactive
O=C(Oc1ccccc1)c1ccc2ccccc2c1O | inactive | inactive | inactive | inactive | inactive | inactive | inactive |  | inactive
Nc1c(Cl)cc(Cl)cc1[N+](=O)[O-] | inactive | inactive | inactive | inactive |  | inactive | inactive | inactive | inactive
COc1ccc(C(=O)NCc2ccc(OCCN(C)C)cc2)cc1OC | inactive | inactive | inactive | inactive |  | inactive | inactive | inactive | inactive
OCC(CO)n1cnc(-c2ccc(F)cc2)c1-c1ccnc(Oc2ccccc2)n1 | inactive | inactive | inactive | inactive | inactive | inactive | inactive |  | inactive
CC1=C2[C@@H]([C@H](C)CC[C@H]2/C=C(\C)C(=O)O)[C@H](O)C1 | inactive | inactive | inactive | inactive | inactive | inactive | inactive |  | inactive
O=C(O)c1cccc(Oc2ccccc2)c1 | inactive | inactive | inactive | inactive | inactive | inactive | inactive |  | inactive
CCN(CC)c1ccc(C(=C2C=CC(=[N+](CC)CC)C=C2)c2ccc(S(=O)(=O)O)cc2S(=O)(=O)[O-])cc1 | inactive | 43.6 µM (active) | inactive | 8.63 µM (active) | 12.2 µM (active) | 19.5 µM (active) |  | inactive | inactive
CCCCCC | inactive | inactive | inactive | inactive |  | inactive | inactive |  | inactive
CCN(CC)CCOc1ccccc1C(=O)CCc1ccccc1 | inactive | 12 µM (active) | inactive | inactive | inactive | inactive |  |  | inactive
CC(C)N(C)C | inactive | inactive | inactive | inactive |  | inactive | inactive |  | 
